According to PubChem BioAssay (NCATS):
Records with an inconclusive call do not appear. A call without a number means that no potency is given here. Unmarked numbers belong to inactive results. Calls of active or inactive are those of the source. Calls follow the shape of the dose curve; as a rule, active = well fitted curve in the direction sought with a large enough effect; inconclusive = small, poorly fitted or top-dose-only effect, or another doubt; inactive = no such curve, though single readings can be large; an effect the other way counts as inactive or inconclusive.

Columns and labels:
NIH3T3 = test: Cytotoxic Profiling of Annotated Libraries Using Quantitative High-Throughput Screening (AID 1296008); settings: Five cell lines viability, CellTiter-Glo ATP luminescence, 48-72 h; max response: active compounds read low; also: nearly all actives have a fitted effect of over 60% in size
In short: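 Cells exposed to compounds for 48 or 72 hr at 37 degrees Celsius. Viability read as ATP-coupled luminescence with CellTiter-Glo after 10 min at room temperature.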

MCC-13 = test: qHTS assay to identify novel small-molecules to repurpose for Merkel cell carcinoma treatment (AID 1296009); settings: MCC and control cell lines, CellTiter-Glo viability, 72 h; series mostly up to 46 µM; also: nearly all actives have a fitted effect of over 60% in size
In short: (§1)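 CellTiter-Glo luminescence after 72 hr compound exposure at 37 degree celsius gave cell viability. Libraries NPC and MIPE were run as 8- and 11-point dose responses; RLUs normalized to DMSO (negative) and no-cell (cytotoxicity) controls.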

MCC-26 = test: as above; settings: MCC and control cell lines, CellTiter-Glo viability, 72 h; series mostly up to 46 µM
In short: as §1

MKL-1 = test: as above; settings: MCC and control cell lines, CellTiter-Glo viability, 72 h; series mostly up to 46 µM
In short: as §1

MKL-2 = test: as above; settings: MCC and control cell lines, CellTiter-Glo viability, 72 h; series mostly up to 46 µM
In short: as §1

UISO = test: as above; settings: MCC and control cell lines, CellTiter-Glo viability, 72 h; series mostly up to 46 µM
In short: as §1

WaGa = test: as above; settings: MCC and control cell lines, CellTiter-Glo viability, 72 h; series mostly up to 46 µM
In short: as §1

C33A = test: Primary qHTS to identify gynecologic anti-cancer compounds using libraries of approved drugs and bioactive compounds (AID 1345084); settings: Gynecologic cancer cell panel viability, ATPlite luminescence, 48 h; series mostly up to 57.5 µM; also: nearly all actives have a fitted effect of over 55% in size
In short: (§2)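 Five-concentration response, 48 h; readout is ATP-driven luciferase luminescence.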

CAOV3 = test: as above; settings: Gynecologic cancer cell panel viability, ATPlite luminescence, 48 h; series mostly up to 57.5 µM
In short: as §2

CASKI = test: as above; settings: Gynecologic cancer cell panel viability, ATPlite luminescence, 48 h; series mostly up to 57.5 µM
In short: as §2

Es-2 = test: as above; settings: Gynecologic cancer cell panel viability, ATPlite luminescence, 48 h; series mostly up to 57.5 µM
In short: as §2

HeLa = test: as above; settings: Gynecologic cancer cell panel viability, ATPlite luminescence, 48 h; series mostly up to 57.5 µM
In short: as §2

Hek293T = test: as above; settings: Gynecologic cancer cell panel viability, ATPlite luminescence, 48 h, control line for the selectivity index; series mostly up to 57.5 µM
In short: as §2

JEG-3 = test: as above; settings: Gynecologic cancer cell panel viability, ATPlite luminescence, 48 h; series mostly up to 57.5 µM
In short: as §2

OV90 = test: as above; settings: Gynecologic cancer cell panel viability, ATPlite luminescence, 48 h; series mostly up to 57.5 µM
In short: as §2

PA-1 = test: as above; settings: Gynecologic cancer cell panel viability, ATPlite luminescence, 48 h; series mostly up to 57.5 µM
In short: as §2

SKOV3 = test: as above; settings: Gynecologic cancer cell panel viability, ATPlite luminescence, 48 h; series mostly up to 57.5 µM
In short: as §2
Potency is read from the fitted curve at half-maximal effect.

SMILES | max response (NIH3T3) [%] | Potency (MCC-13) | Potency (MCC-26) | Potency (MKL-1) | Potency (MKL-2) | Potency (UISO) | Potency (WaGa) | Potency (C33A) | Potency (CAOV3) | Potency (CASKI) | Potency (Es-2) | Potency (HeLa) | Potency (Hek293T) | Potency (JEG-3) | Potency (OV90) | Potency (PA-1) | Potency (SKOV3) | Potency (NIH3T3)
CCCc1ccc(OCC(=O)N2CCN(C(=O)COc3ccc(CCC)cc3OC)CC2)c(OC)c1 | 0.399 | inactive | inactive | inactive | inactive | inactive | inactive | inactive | inactive | inactive | inactive | inactive | inactive | inactive | inactive | inactive | inactive | –
Nc1c(NC/C=C\COc2cc(CN3CCCCC3)ccn2)c(=O)c1=O | 0.202 | inactive | inactive | inactive | inactive | inactive | inactive | inactive | inactive | inactive | inactive | inactive | inactive | inactive | inactive | inactive | inactive | –
OC(CCCN1CCCCC1)(c1ccccc1)c1ccccc1 | -14.5 | inactive | inactive | inactive | inactive | inactive | inactive | inactive | inactive | inactive | inactive | inactive | inactive | inactive | – | inactive | inactive | –
[O-][n+]1cccc(/C(Cl)=N/OC[C@@H](O)CN2CCCCC2)c1 | 0.672 | inactive | inactive | inactive | inactive | inactive | inactive | inactive | inactive | inactive | inactive | inactive | inactive | inactive | inactive | inactive | inactive | –
Nc1ccc(C(=O)OCC(O)CO)cc1 (stereo unspecified) | 2.44 | inactive | inactive | inactive | inactive | inactive | inactive | inactive | inactive | inactive | inactive | inactive | inactive | inactive | inactive | – | inactive | –
COCCc1ccc(OCC2CO2)cc1 (stereo unspecified) | -4.27 | inactive | inactive | inactive | inactive | inactive | inactive | inactive | inactive | inactive | inactive | inactive | inactive | inactive | inactive | inactive | inactive | –
CCN1C(=O)c2ccccc2C1Nc1ccc(OCCN2CCCCC2)cc1 (stereo unspecified) | -13.7 | inactive | inactive | inactive | inactive | inactive | inactive | inactive | inactive | inactive | inactive | inactive | inactive | inactive | – | inactive | inactive | –
CC(C)NCCCC1(C(N)=O)c2ccccc2-c2ccccc21 | -1.37 | inactive | inactive | inactive | inactive | inactive | inactive | inactive | inactive | inactive | inactive | inactive | inactive | inactive | inactive | inactive | inactive | –
COc1ccc(OC(=O)N(CC(=O)O)Cc2ccc(OCCc3nc(-c4ccccc4)oc3C)cc2)cc1 | 0.554 | inactive | inactive | inactive | inactive | inactive | inactive | inactive | – | inactive | inactive | inactive | inactive | inactive | inactive | inactive | inactive | –
CC1(C)O[C@@H]2C[C@H]3[C@@H]4C[C@H](F)C5=CC(=O)C=C[C@]5(C)[C@@]4(F)[C@@H](O)C[C@]3(C)[C@]2(C(=O)CO)O1 | -12.6 | inactive | inactive | inactive | inactive | inactive | inactive | inactive | – | inactive | inactive | inactive | inactive | inactive | inactive | inactive | inactive | –
CCCCCN(CCCOC)C(=O)C(CCC(=O)O)NC(=O)c1ccc(Cl)c(Cl)c1 (stereo unspecified) | -3.2 | inactive | inactive | inactive | inactive | inactive | inactive | inactive | inactive | inactive | inactive | inactive | inactive | inactive | inactive | inactive | inactive | –
CN(C)C(=O)CNC(=O)Cc1ccccc1 | -5.07 | inactive | inactive | inactive | inactive | inactive | inactive | inactive | inactive | inactive | inactive | inactive | inactive | inactive | inactive | inactive | inactive | –
CC(=O)OCC(=O)[C@@]1(O)CCC2C3CCC4=CC(=O)CC[C@]4(C)C3[C@@H](O)C[C@@]21C (stereo partly specified) | 0.645 | inactive | inactive | inactive | inactive | inactive | inactive | inactive | – | inactive | inactive | inactive | inactive | inactive | inactive | inactive | inactive | –
N#Cc1cc(NC(=O)C(=O)O)c(Cl)c(NC(=O)C(=O)O)c1 | -0.466 | inactive | inactive | inactive | inactive | inactive | inactive | inactive | inactive | inactive | inactive | inactive | inactive | inactive | inactive | inactive | inactive | –
CC1CC(=O)NN=C1c1ccc(NCC(C)(C)NCC(O)COc2cc(Cl)ccc2C#N)cc1 (stereo unspecified) | -20.4 | inactive | inactive | inactive | inactive | inactive | inactive | – | inactive | inactive | inactive | inactive | inactive | inactive | inactive | inactive | inactive | –
O=C(O)CNC(=O)CNC(=O)CNC(=O)CSC(=O)c1ccccc1 | 1.99 | inactive | inactive | inactive | inactive | inactive | inactive | – | – | inactive | inactive | inactive | inactive | inactive | inactive | inactive | – | –
O=[N+]([O-])c1cncn1CCN1CCOCC1 | 2.27 | inactive | inactive | inactive | inactive | inactive | inactive | inactive | – | inactive | inactive | inactive | inactive | inactive | inactive | inactive | inactive | –
CC1(C)S[C@@H]2[C@H](NC(=O)C(c3ccccc3)S(=O)(=O)O)C(=O)N2[C@H]1C(=O)O (stereo partly specified) | 2.04 | inactive | inactive | inactive | inactive | inactive | inactive | inactive | inactive | inactive | inactive | inactive | inactive | inactive | inactive | inactive | inactive | –
O=[N+]([O-])c1ccc(O)c2ncccc12 | – | 11.9 µM (active) | 13.3 µM (active) | 3.76 µM (active) | 2.66 µM (active) | 7.5 µM (active) | 7.5 µM (active) | 15.8 µM (active) | – | – | – | inactive | – | inactive | – | – | – | 15 µM (active)
CC(=O)c1cc2ccccc2s1 | 1.18 | inactive | inactive | inactive | inactive | inactive | inactive | inactive | inactive | inactive | inactive | inactive | inactive | inactive | inactive | inactive | inactive | –
CC(C)C(=O)Nc1cccc(C2CN3CCSC3=N2)c1 (stereo unspecified) | -0.0334 | inactive | inactive | inactive | inactive | inactive | inactive | inactive | – | inactive | inactive | inactive | inactive | inactive | inactive | inactive | inactive | –
OCCc1ccccc1 | -0.715 | inactive | inactive | inactive | inactive | inactive | inactive | inactive | inactive | inactive | inactive | inactive | inactive | inactive | – | inactive | inactive | –
CN1C(=O)c2ccccc2C1=O | -7.13 | inactive | inactive | inactive | inactive | inactive | inactive | inactive | inactive | inactive | inactive | inactive | inactive | – | inactive | inactive | – | –
Cc1onc(-c2c(Cl)cccc2Cl)c1C(=O)Cl | -2.46 | inactive | inactive | inactive | inactive | inactive | inactive | inactive | – | inactive | inactive | inactive | inactive | inactive | inactive | inactive | inactive | –
Cc1ccc(Cl)c(OCC(O)CNC(C)(C)C)c1 (stereo unspecified) | 1.79 | inactive | inactive | inactive | inactive | inactive | inactive | inactive | inactive | inactive | inactive | inactive | – | inactive | inactive | – | inactive | –
C/C(=N\O)[C@@H](C)NCC(C)(C)CN[C@H](C)/C(C)=N/O | -0.119 | inactive | inactive | inactive | inactive | inactive | inactive | inactive | inactive | inactive | inactive | inactive | inactive | inactive | – | inactive | inactive | –
C/C(=C1\CCOC(=O)S1)N(C=O)Cc1cnc(C)nc1N | 0.237 | inactive | inactive | inactive | inactive | inactive | inactive | inactive | inactive | inactive | inactive | inactive | inactive | inactive | inactive | inactive | inactive | –
NCC(=O)O | -6.02 | inactive | inactive | inactive | inactive | inactive | inactive | inactive | inactive | inactive | inactive | inactive | inactive | inactive | inactive | inactive | inactive | –
CCN(CC)CCN | -0.486 | inactive | inactive | inactive | inactive | inactive | inactive | inactive | inactive | inactive | inactive | inactive | inactive | inactive | – | inactive | inactive | –
